For five compounds, z-score and composite z-score results are on record in PubChem BioAssay.

Activity calls are given as the source filed them.

Assay [1] in a line: optical density shifts of acrAB sulA E. coli – strain DRC41, OD650, 48 h, E. coli filamentation inducer project, primary screen (AID 1152).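 Also: E. coli MC1000 strain DRC41 lacking acrAB efflux pump and sulA.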 The conditions noted are these: higher = more signal, called active from +8 up or from −8 down.
The nature of assay [2]: probe aLefty1 binding on compound microarray – biochemical, small-molecule microarray, 635/667 nm fluorescence, primary screen (AID 1153).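 Also: score merges spot fluorescence with signal-to-noise ratio from the scanned slide images.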 The conditions noted are these: higher = more signal.
A short description of assay [3]: plasmodial surface anion channel blockers, osmotic lysis – cell-based, P. falciparum Indochina, OD700, 1 h, primary screen (AID 1154). The conditions noted are these: P. falciparum Indochina infected RBC osmotic lysis, higher = more signal, called active from +8 up or from −8 down.
A short description of assay [4]: plasmodial surface anion channel blockers, osmotic lysis – cell-based, P. falciparum Indochina, OD700, 2 h, primary screen (AID 1155).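 Also: lysis reports solute entry through the parasite surface anion channel PSAC.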 The conditions noted are these: P. falciparum Indochina infected erythrocytes, higher = more signal, called active from +8 up or from −8 down.
A short description of assay [5]: changes in parasitized red cell lysis, either direction – P. falciparum Indochina, OD700, 3 h, PSAC antagonist project, primary screen (AID 1156). The conditions noted are these: P. falciparum-infected erythrocytes, osmotic lysis, higher = more signal, called active from +8 up or from −8 down.
Assay [6] in a line: plasmodial surface anion channel blockers, osmotic lysis – cell-based, P. falciparum Indochina, OD700, 18 h, primary screen (AID 1157). The conditions noted are these: P. falciparum Indochina infected erythrocytes, osmotic lysis OD700, 18 h; higher = more signal, called active from +8 up or from −8 down.
Assay [7] can be described thus: S6 kinase pathway phospho-S6 level changes – cell-based, A549, cytoblot, luminescence, serum-stimulated, primary screen (AID 1158).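 Also: serum-stimulated A549 lung adenocarcinoma cells; signal is phosphorylated S6 detected by cytoblot immunostaining with HRP secondary.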 The conditions noted are these: 5 h, higher = more signal.
The target in assay [8] is NADPH oxidase 2 (Homo sapiens) (UniProt P04839). Put plainly: compounds shifting NOX2 Amplex Red fluorescence – cell-based, HEK293-NOX2, PMA-stimulated, NOX inhibitor project, primary screen (AID 1159). Also: test concentration not given here. The conditions noted are these: 45 min, higher = more signal, called active from +8 up or from −8 down.
Chain of NADPH oxidase 2 (Homo sapiens) (P04839 whole entry, looked up): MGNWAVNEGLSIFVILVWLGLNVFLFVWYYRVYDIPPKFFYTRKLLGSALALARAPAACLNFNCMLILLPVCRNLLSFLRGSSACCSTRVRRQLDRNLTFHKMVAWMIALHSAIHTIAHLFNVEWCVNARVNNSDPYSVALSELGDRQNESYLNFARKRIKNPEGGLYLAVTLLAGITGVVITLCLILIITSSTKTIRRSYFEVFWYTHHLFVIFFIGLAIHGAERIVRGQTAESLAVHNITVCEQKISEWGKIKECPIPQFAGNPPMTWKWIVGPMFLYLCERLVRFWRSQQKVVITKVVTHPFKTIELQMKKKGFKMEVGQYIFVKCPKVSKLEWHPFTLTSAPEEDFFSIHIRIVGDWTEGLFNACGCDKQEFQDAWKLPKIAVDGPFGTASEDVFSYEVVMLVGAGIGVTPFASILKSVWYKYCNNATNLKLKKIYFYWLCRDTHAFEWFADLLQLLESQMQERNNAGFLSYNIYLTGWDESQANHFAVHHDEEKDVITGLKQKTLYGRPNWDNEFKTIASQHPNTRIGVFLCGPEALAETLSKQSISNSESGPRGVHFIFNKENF
Assay [9] concerns the target NADPH oxidase 4 (Homo sapiens) (UniProt Q9NPH5). Description: compounds shifting NOX4 Amplex Red fluorescence – cell-based, HEK293-NOX4, tetracycline-induced, NOX inhibitor project, primary screen (AID 1160). The conditions noted are these: HEK293-NOX4, Amplex Red H2O2 fluorescence, 45 min; higher = more signal, called active from +8 up or from −8 down.
The target of assay [10] is NADPH oxidase 5 (Homo sapiens) (UniProt Q96PH1). Put plainly: compounds shifting NOX5 Amplex Red fluorescence – cell-based, HEK293-NOX5, NOX inhibitor project, primary screen (AID 1161). The conditions noted are these: HEK293-NOX5, ionomycin, 45 min, higher = more signal.
Chain of NADPH oxidase 5 (Homo sapiens) (Q96PH1 whole entry, looked up): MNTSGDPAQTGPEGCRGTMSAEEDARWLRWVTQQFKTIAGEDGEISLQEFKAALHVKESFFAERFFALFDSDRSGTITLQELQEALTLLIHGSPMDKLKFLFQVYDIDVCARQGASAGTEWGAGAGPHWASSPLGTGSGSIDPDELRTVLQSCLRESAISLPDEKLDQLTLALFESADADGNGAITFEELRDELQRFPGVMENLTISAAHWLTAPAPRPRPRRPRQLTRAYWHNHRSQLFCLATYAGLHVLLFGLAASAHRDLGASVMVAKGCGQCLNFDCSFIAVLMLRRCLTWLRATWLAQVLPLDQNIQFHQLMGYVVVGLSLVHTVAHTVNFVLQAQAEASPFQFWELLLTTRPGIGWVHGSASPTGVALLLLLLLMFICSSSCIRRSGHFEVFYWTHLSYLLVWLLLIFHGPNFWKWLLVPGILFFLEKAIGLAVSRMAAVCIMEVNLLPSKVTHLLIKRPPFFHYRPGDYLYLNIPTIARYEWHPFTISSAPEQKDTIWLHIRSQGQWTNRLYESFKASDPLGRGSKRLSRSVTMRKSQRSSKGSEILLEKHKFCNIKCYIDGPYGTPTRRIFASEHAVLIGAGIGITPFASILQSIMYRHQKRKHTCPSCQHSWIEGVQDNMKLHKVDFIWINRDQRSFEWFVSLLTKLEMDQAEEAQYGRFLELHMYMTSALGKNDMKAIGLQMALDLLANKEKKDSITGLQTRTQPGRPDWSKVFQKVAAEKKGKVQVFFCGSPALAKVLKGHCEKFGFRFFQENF
Assay [11] is described as follows: compound effects on lung adenocarcinoma cell viability – A549, calcein-AM fluorescence, 48 h, basal, profiling panel (AID 1162). Also: test concentration not given here. The conditions noted are these: higher = more signal.
A short description of assay [12]: compound effects on differentiated 3T3-L1 adipocyte viability – cell-based, 3T3-L1 adipocytes, calcein-AM fluorescence, 48 h, basal, profiling panel (AID 1163). Also: test concentration not given here. The conditions noted are these: 3T3-L1 adipocytes viability, higher = more signal.
The nature of assay [13]: compound effects on hepatocellular carcinoma cell viability – HepG2, calcein-AM fluorescence, 48 h, basal, profiling panel (AID 1164). Also: test concentration not given here. The conditions noted are these: higher = more signal.
Assay [14] in a line: compound effects on multiple myeloma cell viability – MM1S, calcein-AM fluorescence, 48 h, basal, profiling panel (AID 1165). Also: test concentration not given here. The conditions noted are these: higher = more signal.
The nature of assay [15]: calcein-AM signal in unstimulated myeloma cells – cell-based, calcein-AM fluorescence, 48 h, PK04 Diversity Set, profiling panel (AID 1166).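 Also: cells grown under basal conditions without added stimulus; test concentration not given here.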 The conditions noted are these: RPMI8226 myeloma viability, higher = more signal.
Assay [16] is described as follows: JC-1 mitochondrial signal, unstimulated HepG2 cells – cell-based, JC-1 fluorescence, 24 h, 100 nL compound, profiling panel (AID 1167). Also: test concentration not given here. The conditions noted are these: HepG2 mitochondrial potential, higher = more signal.
Assay [17] can be described thus: JC-1 mitochondrial signal, unstimulated adipocytes – cell-based, JC-1 fluorescence, 3T3-L1 adipocytes, 24 h, 100 nL compound, profiling panel (AID 1168). Also: test concentration not given here. The conditions noted are these: JC-1 mitochondrial fluorescence, higher = more signal, called active from +8 up or from −8 down.
Assay [18] can be described thus: JC-1 mitochondrial signal, unstimulated myeloma cells – cell-based, JC-1 fluorescence, RPMI8226, 24 h, 100 nL compound, profiling panel (AID 1169). Also: test concentration not given here. The conditions noted are these: JC-1 mitochondrial potential fluorescence, higher = more signal.
The nature of assay [19]: JC-1 mitochondrial signal, unstimulated MM1S myeloma – cell-based, JC-1 fluorescence, 24 h, 100 nL compound, profiling panel (AID 1170). Also: test concentration not given here. The conditions noted are these: MM1S mitochondrial potential, higher = more signal.
Assay [20] is described as follows: resazurin metabolic signal in A549 cells – cell-based, resazurin fluorescence, 24 h, PK04 Diversity Set, profiling panel (AID 1171). Also: test concentration not given here. The conditions noted are these: A549 viability, higher = more signal, called active from +8 up or from −8 down.

Chain of NADPH oxidase 4 (Homo sapiens) (Q9NPH5 whole entry, looked up): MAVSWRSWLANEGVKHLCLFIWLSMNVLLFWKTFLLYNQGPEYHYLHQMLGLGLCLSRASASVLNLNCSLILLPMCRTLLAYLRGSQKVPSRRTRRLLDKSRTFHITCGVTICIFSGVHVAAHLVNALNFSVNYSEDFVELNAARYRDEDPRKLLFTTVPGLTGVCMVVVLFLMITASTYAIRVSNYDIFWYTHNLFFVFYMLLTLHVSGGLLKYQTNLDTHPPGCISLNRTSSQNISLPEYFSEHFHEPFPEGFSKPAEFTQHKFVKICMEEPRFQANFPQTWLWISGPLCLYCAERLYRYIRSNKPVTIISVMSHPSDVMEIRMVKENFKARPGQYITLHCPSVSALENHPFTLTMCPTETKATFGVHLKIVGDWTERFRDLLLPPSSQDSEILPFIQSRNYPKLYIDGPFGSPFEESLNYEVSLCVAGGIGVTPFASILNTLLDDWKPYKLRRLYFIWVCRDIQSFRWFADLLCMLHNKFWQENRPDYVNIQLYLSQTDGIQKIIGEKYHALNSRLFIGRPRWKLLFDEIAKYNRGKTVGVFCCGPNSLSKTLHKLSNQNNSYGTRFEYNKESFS

Regarding `COc1ccc([Si](C)(C)[C@H]2[C@H](CC(=O)N3Cc4ccccc4C[C@H]3CO)O[C@@]3(C(=O)N(Cc4cccc(N5CCOC5=O)c4)c4ccccc43)[C@@H]2C)cc1`, the z-score in assay [1] is 0.666 (inactive); in assay [3], 4.02 (inactive); in [4], 1.09 (inactive); in [5], 0.739 (inactive); in assay [6] it was 0.771 (inactive); in [7] it was 2.73. Besides, the z-score in assay [8] is -1.14 (inactive); in assay [9] it was 0.916 (inactive); in [10], -1.09; in assay [11], 0.443; in [12], 0.373; in assay [13], -0.632. In addition, the z-score in [14] was -0.913; in assay [15], -0.727; in assay [16] it was 1.31; in [17], 0.405 (inactive); in assay [18], -1.1; in assay [19] it was -0.223. The z-score in assay [20] was -0.399 (inactive). Besides, the composite z-score in [2] is -0.012.
`COC(=O)Cn1c(C(=O)N2CCCC2)cc2c1C[C@H]1CN(C(=O)c3ccccc3)[C@@](Cc3ccc(OC)cc3)(C(=O)OC)[C@@H]21`: the z-score in assay [1] was -1.45 (inactive); in assay [3] it was 15.3 (active); in assay [4] it was 2.13 (inactive); in [5], 1.68 (inactive); in [6], 1.43 (inactive); in assay [7], -0.56. For the same compound, the z-score in assay [8] was 0.857 (inactive); in assay [9] it was 0.778 (inactive); in assay [10] it was 2.44; in [11] it was -0.643; in assay [12], -0.574; in assay [13], 0.0447. Further, the z-score in assay [14] is -1.72; in assay [15] it was -2.24; in [16], 1.49; in [17], -1.1 (inactive); in assay [18] it was -0.623; in assay [19] it was -1.95. In assay [20], the z-score is -1.09 (inactive). The same compound came in with a composite z-score in assay [2] of 0.51.
Consider `O=C1O[C@@H](c2ccccc2)[C@@H](c2ccccc2)N2[C@@H](c3ccc(O)cc3)[C@]3(C(=O)Nc4ccc(C#CC5(O)CCCCCC5)cc43)[C@@H](C(=O)Nc3nc4ccccc4s3)[C@H]12`, for which the z-score in assay [1] was 1.74 (inactive); in assay [3] it was 0.733 (inactive); in [4], -0.232 (inactive); in [5], 0.445 (inactive); in assay [6] it was -0.713 (inactive); in [7] it was 1.16. For the same compound, the z-score in assay [8] was 1.62 (inactive); in assay [9] it was -1.27 (inactive); in assay [10] it was 1.96; in assay [11], 1.46; in assay [12] it was 2.07; in assay [13] it was 0.417. Besides, the z-score was -1.55 in assay [14]; -1.97 in [15]; -2.15 in assay [16]; -0.444 (inactive) in assay [17]; -0.567 in assay [18]; 0.159 in [19]. For the same compound, in assay [20], the z-score is 1.2 (inactive). Moreover, in assay [2], the composite z-score was 0.271.
Consider `C=CC[C@]1(C(=O)OC)N=C(c2ccc(OCCCO)cc2)O[C@H]1c1ccccc1CN=[N+]=[N-]`, for which the z-score in assay [1] was 0.919 (inactive); in assay [3], 21.2 (active); in assay [4], 4.18 (inactive); in [5] it was 1.7 (inactive); in [6], 0.786 (inactive); in assay [7], 0.363. The z-score is -3.18 (inactive) in [8]; -0.411 (inactive) in assay [9]; -2.23 in [10]; -0.844 in assay [11]; 1.51 in assay [12]; -1.09 in assay [13]. In addition, the z-score is -2.04 in [14]; -2.24 in assay [15]; -0.000782 in [16]; 0.21 (inactive) in [17]; -1.01 in assay [18]; 0.734 in assay [19]. Besides, the z-score in [20] is -0.179 (inactive). Moreover, the composite z-score in assay [2] is 0.419.
In the case of `Cc1ccc(S(=O)(=O)N[C@H]2COC(=O)CC=C[C@H](C)COC(=O)N[C@@H](C)C(=O)CC=C[C@@H]2C)cc1`, the z-score is 0.0157 (inactive) in [1]; 1.3 (inactive) in assay [3]; 0.678 (inactive) in assay [4]; 1.1 (inactive) in assay [5]; 0.451 (inactive) in assay [6]; 1.87 in assay [7]. Moreover, the z-score is 0.142 (inactive) in assay [8]; -1.45 (inactive) in assay [9]; -0.213 in assay [10]; -0.235 in assay [11]; 0.538 in assay [12]; 0.984 in [13]. Moreover, the z-score in assay [14] is 0.399; in [15], -0.558; in [16], 1.27; in [17], 0.946 (inactive); in assay [18] it was -0.614; in assay [19], 0.809. Besides, the z-score in [20] is 0.333 (inactive). In [2], the composite z-score was -0.191.
